Source: article PMC11062922 (Nature Chemical Biology, 2023)
Like-named read-outs stand apart in the source and are kept apart here.

Key:
Design in all cases: species or system human, MV4-11 + K-562 + COLO205 + SK-N-BE2 + OVCAR-8
FES = conditions: read-out: apparent Kd, compound concentrations: 100 nM and 1000 nM (sheet 'Samples'), n = 1
GRK6 = conditions: read-out: apparent Kd; compound concentrations: 100 nM and 1000 nM (sheet 'Samples'), CATDS: 6.7200037487984698E-3; n = 1
RIPK3 = conditions: read-out: apparent Kd, n = 1
ACAD8 = conditions: read-out: apparent Kd, compound concentrations: 100 nM and 1000 nM (sheet 'Samples'), n = 1
BMPR1B = conditions: read-out: apparent Kd, n = 1
BMPR2 = conditions: read-out: apparent Kd; compound concentrations: 100 nM and 1000 nM (sheet 'Samples'), CATDS: 4.3596889964012502E-3; n = 1
CDK13 = conditions: read-out: apparent Kd, compound concentrations: 100 nM and 1000 nM (sheet 'Samples'), n = 1
DDR2 = conditions: read-out: apparent Kd, compound concentrations: 100 nM and 1000 nM (sheet 'Samples'), n = 1
LIMK1 = conditions: read-out: apparent Kd, compound concentrations: 100 nM and 1000 nM (sheet 'Samples'), n = 1
MAP2K6 = conditions: read-out: apparent Kd; compound concentrations: 100 nM and 1000 nM (sheet 'Samples'), CATDS: 4.6544489898713796E-3; n = 1
MET = conditions: read-out: apparent Kd, n = 1
MST1R = conditions: read-out: apparent Kd; compound concentrations: 100 nM and 1000 nM (sheet 'Samples'), CATDS: 4.6001362310290703E-3; n = 1
NEK3 = conditions: read-out: apparent Kd, n = 1
PI4KB = conditions: read-out: apparent Kd; compound concentrations: 100 nM and 1000 nM (sheet 'Samples'), CATDS: 8.6005526131726403E-3; n = 1
PIK3CB = conditions: read-out: apparent Kd; compound concentrations: 100 nM and 1000 nM (sheet 'Samples'), CATDS: 8.3047003401232992E-3; n = 1
SIK3 = conditions: read-out: apparent Kd, compound concentrations: 100 nM and 1000 nM (sheet 'Samples'), n = 1
VDAC3 = conditions: read-out: apparent Kd; compound concentrations: 100 nM and 1000 nM (sheet 'Samples'), CATDS: 4.6944952504306397E-3; n = 1
PDXK = conditions: read-out: apparent Kd; compound concentrations: 100 nM and 1000 nM (sheet 'Samples'), CATDS: 3.03985195702474E-2; n = 1
ACOX1 = conditions: read-out: apparent Kd, n = 1
ADCK3 = conditions: read-out: apparent Kd, compound concentrations: 100 nM and 1000 nM (sheet 'Samples'), n = 1
[1] = compound concentrations:100 nM and 1000 nM (sheet 'Samples')

O=C1N=C(NCCc2ccc(Cl)cc2)S/C1=C\c1ccc2ncccc2c1 [RO4498479-000]
potency estimated from few doses (FES; CATDS: 7.5853712865523596E-3): 1210 nM | potency estimated from few doses (GRK6): 1960 nM

Cl.NCc1ccc(-c2nc(-c3ccc(Cl)c(O)c3)c(-c3ccncc3)[nH]2)cc1 [SB-476429-A]
potency estimated from few doses (RIPK3; [1]): 1200 nM

Cn1ncc2c(N)ncnc21 [SKF-18267]
potency estimated from few doses (ACAD8; CATDS: 3.4609202589527301E-3): 2010 nM | potency estimated from few doses (BMPR1B; compound concentrations: 100 nM and 1000 nM (sheet 'Samples'), CATDS: 8.9058122855820206E-3): 311 nM | potency estimated from few doses (BMPR2): 1090 nM | potency estimated from few doses (CDK13; CATDS: 3.42159578661501E-3): 2090 nM | potency estimated from few doses (DDR2; CATDS: 4.5419231694641699E-3): 994 nM | potency estimated from few doses (FES; CATDS: 5.1575309929755304E-3): 766 nM | potency estimated from few doses (LIMK1; CATDS: 4.4629455520233396E-3): 1030 nM | potency estimated from few doses (MAP2K6): 943 nM | potency estimated from few doses (MET; compound concentrations: 100 nM and 1000 nM (sheet 'Samples'), CATDS: 4.2018834707484203E-3): 1190 nM | potency estimated from few doses (MST1R): 967 nM | potency estimated from few doses (NEK3; compound concentrations: 100 nM and 1000 nM (sheet 'Samples'), CATDS: 4.0159133314047798E-3): 1320 nM | potency estimated from few doses (PI4KB): 328 nM | potency estimated from few doses (PIK3CB): 345 nM | potency estimated from few doses (RIPK3; compound concentrations: 100 nM and 1000 nM (sheet 'Samples'), CATDS: 3.42256468250394E-3): 2080 nM | potency estimated from few doses (SIK3; CATDS: 3.59529212961178E-3): 1790 nM | potency estimated from few doses (VDAC3): 926 nM

CCOC(=O)N1CCC(n2cnc(-c3ccc(F)cc3)c2-c2ccnc(N)n2)CC1 [SB-219952]
potency estimated from few doses (DDR2; CATDS: 9.5517965767772696E-3): 979 nM

Cc1cccc2c(-c3ccncn3)c(-c3ccc(F)cc3)nn12 [GW515532X]
potency estimated from few doses (CDK13; CATDS: 0.21960096407146401): 1800 nM

CNC(=O)c1ccccc1Nc1nc(Nc2ccc(N3CCOCC3)cc2)ncc1Cl.Cl [GSK1576028A]
potency estimated from few doses (BMPR1B; [1]): 429 nM | potency estimated from few doses (MET; [1]): 68.1 nM

CN(c1ccc(NC(=O)N2CCN(CCCN3CCOCC3)CC2)cc1)c1ccnc(Nc2ccc(CS(C)(=O)=O)cc2)n1.Cl [GW830899A]
potency estimated from few doses (PDXK): 617 nM

Cc1cccc(Nc2nc(N[C@H]3CCCC[C@H]3N)ncc2C(N)=O)c1.Cl [GSK986310C]
potency estimated from few doses (ACOX1; [1]): 1340 nM

COc1ccc(Nc2ncc(C#N)c(Nc3ccccc3C(N)=O)n2)cc1N1CCN(C)CC1.Cl [GSK1558669A]
potency estimated from few doses (DDR2; CATDS: 6.40385177631159E-3): 1140 nM | potency estimated from few doses (FES; CATDS: 8.0815646455300594E-3): 387 nM | potency estimated from few doses (LIMK1; CATDS: 6.2092464562502302E-3): 1380 nM | potency estimated from few doses (MET; compound concentrations: 100 nM and 1000 nM (sheet 'Samples'), CATDS: 6.0762727664259702E-3): 1600 nM | potency estimated from few doses (SIK3; CATDS: 6.59336570259887E-3): 968 nM

O=C1N=C(NCCCc2ccccc2)S/C1=C\c1ccc2ncccc2c1 [RO4493941-000]
potency estimated from few doses (ADCK3; CATDS: 7.1008465963160003E-2): 940 nM

CNCC#Cc1c(F)ccc2c1/C(=C/c1[nH]ccc1OC)C(=O)N2.Cl [RO0281601-001]
potency estimated from few doses (ACOX1; compound concentrations: 100 nM and 1000 nM (sheet 'Samples'), CATDS: 2.54235943095352E-2): 1140 nM

CN(C)CC(O)COc1ccc(Nc2nccc(-c3cnn4nc(N5CCOCC5)ccc34)n2)cc1 (stereo not drawn) [GW767488X]
potency estimated from few doses (NEK3; [1]): 467 nM

CNCc1ccc(-c2cc(-c3nc(-c4ccc(S(=O)(=O)C(C)C)cc4)cnc3N)on2)cc1 [VE-822]
potency estimated from few doses (BMPR1B; [1]): 868 nM

CS(=O)(=O)Nc1cccc(-c2ccc3c(NC(=O)C4CC4)n[nH]c3c2)c1 [SB-742864]
potency estimated from few doses (ADCK3; CATDS: 0.16822822033669799): 659 nM

FC(F)(F)c1ccc(-c2ncn(CCCN3CCOCC3)c2-c2ccncc2)cc1 [SB-217780]
potency estimated from few doses (ACAD8; CATDS: 0.18065047008749499): 2210 nM
